The source made the active and inactive calls.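 Rule for the calls, unless noted: active = visually confirmed hit in the image check and inhibition above 20%; inconclusive = visually confirmed hit but inhibition not above 20%; inactive = no visual hit in the image check.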
Columns and labels:
[1] = inhibitors of TNFa-induced NFkB p65 translocation, primary screen, imaging, HUVEC, MLSMR starter and 10KST1 sets (AID 438;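 active = inhibition above 20% together with a positive visual image hit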;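 note: compound added about 3h40 before a 20 min TNFalpha stimulation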;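 for inhibition: signal is the nuclear over cytoplasmic p65 intensity ratio per well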); settings: HUVEC TNFa-induced p65 nuclear translocation; cell count: measured here: nuclei count (cytotoxicity indicator), at 2.08 µM; inhibition: at 2 µM, stronger effect = higher value, 0% TNFa-plus-vehicle, 100% no-TNFa wells
[2] = inhibitors of mutant huntingtin aggregation, primary screen, imaging, exon1htt(103Q)mCFP cells, high-content imaging (AID 483;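 active = visual image review flags a hit and inhibition of aggregation exceeds 20%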;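 note: compound exposure lasted 3 days before fixation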;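 for nuclei count: percent of the per-plate median nuclei count of sample wells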); settings: exon1htt(103Q)mCFP cell line, aggregate imaging, at 2 µM; inhibition of aggregation: stronger effect = higher value; nuclei count: measured here: cell count, toxicity
[3] = inhibitors of E-selectin induction by TNFa, primary screen, imaging, HUVEC, immunofluorescence, MLSMR starter and 10KST1 sets (AID 487); settings: HUVEC TNFalpha-induced E-selectin immunofluorescence imaging, at 2 µM; inhibition: stronger effect = higher value; nuclei count: measured here: cell number, toxicity;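 for inhibition: signal is fraction of cell area covered by stained E-selectin grains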;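 for nuclei count: 100% = median nuclei count of all wells on the same plate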
[4] = DUSP6 inhibitors restoring Erk phosphorylation by chemical complementation, primary imaging in DUSP6-transfected HeLa (AID 609;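 active = compounds giving at least 50% inhibition in the cell-based MKP-3 phosphatase rescue imaging test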;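 for inhibition: phospho-Erk level distribution per well compared with pooled transfected vehicle control wells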); settings: HeLa MKP-3 transfected, phospho-Erk imaging KS statistic, at 10 µM, cells stimulated with TPA for 15 min
[5] = target: Dual specificity protein phosphatase 6 (Homo sapiens) (UniProt Q16828); test: as above; settings: HeLa MKP-3 transfected, phospho-Erk imaging KS statistic; at 10 µM; stronger effect = higher value; cells stimulated with TPA for 15 min
Sequence of Dual specificity protein phosphatase 6 (Homo sapiens) (Q16828 whole entry, looked up): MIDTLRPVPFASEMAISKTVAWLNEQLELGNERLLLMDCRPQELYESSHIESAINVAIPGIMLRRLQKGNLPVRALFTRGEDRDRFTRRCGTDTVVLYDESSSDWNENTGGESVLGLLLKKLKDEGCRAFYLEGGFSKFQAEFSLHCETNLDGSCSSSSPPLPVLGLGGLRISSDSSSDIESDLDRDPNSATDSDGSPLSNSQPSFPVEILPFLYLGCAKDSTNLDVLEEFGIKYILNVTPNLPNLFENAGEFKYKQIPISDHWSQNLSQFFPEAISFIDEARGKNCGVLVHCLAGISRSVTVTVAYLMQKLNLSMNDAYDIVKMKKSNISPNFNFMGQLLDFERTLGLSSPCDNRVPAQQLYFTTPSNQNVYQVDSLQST

[6] = target: Voltage-gated potassium channel subunit beta-2 (Rattus norvegicus) (UniProt P62483); test: KvBeta enzyme negative modulators, primary screen, biochemical, NADPH fluorescence (AID 622;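 active = fluorescence slope higher than the sample average by over 3 SD, cut at about -0.22 in these data, passing the limit was not always enough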;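 note: slope of raw intensity against log time taken from 70 to 1610 s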); settings: recombinant KvBeta, 4-cyanobenzaldehyde reduction, at 10 µM, stronger effect = higher value
Sequence of Voltage-gated potassium channel subunit beta-2 (Rattus norvegicus) (P62483 whole entry, looked up): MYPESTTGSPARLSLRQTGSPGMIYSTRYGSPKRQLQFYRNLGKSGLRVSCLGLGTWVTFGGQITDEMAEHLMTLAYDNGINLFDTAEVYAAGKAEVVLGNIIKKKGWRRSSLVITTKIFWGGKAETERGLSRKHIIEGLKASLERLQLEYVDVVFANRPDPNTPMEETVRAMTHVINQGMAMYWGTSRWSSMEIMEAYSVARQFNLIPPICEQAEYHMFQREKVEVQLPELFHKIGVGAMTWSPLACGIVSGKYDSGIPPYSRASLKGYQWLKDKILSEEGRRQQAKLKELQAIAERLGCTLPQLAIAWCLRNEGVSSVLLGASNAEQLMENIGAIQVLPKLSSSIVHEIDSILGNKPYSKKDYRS

[7] = target: Voltage-gated potassium channel subunit beta-2 (Rattus norvegicus) (UniProt P62483); test: KvBeta positive modulators, primary screen, biochemical, NADPH fluorescence (AID 623;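 active = NADPH fluorescence slope more negative than the mean of all samples by about 3 SD, 99.7% confidence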;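 note: fluorescence intensity change per second fitted from 20 to 320 s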); settings: Recombinant KvBeta, NADPH fluorescence decrease slope, 10 min; at 10 µM; stronger effect = lower value
[8] = target: Alpha-2C adrenergic receptor (Homo sapiens) (UniProt P18825); test: modulators of alpha2C/GIRK thallium flux, primary screen, cell-based, HEK293 alpha2C/GIRK1/2 (AID 624;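 active = fluorescence slope after compound addition differing from the mean of all screened samples at 99.7% confidence, in either direction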;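 note: slope of fluorescence ratio to pre-addition baseline per second over 15 to 24 s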); settings: thallium flux BTC fluorescence, at 10 µM, actives lie on both sides
Sequence of Alpha-2C adrenergic receptor (Homo sapiens) (P18825 whole entry, looked up): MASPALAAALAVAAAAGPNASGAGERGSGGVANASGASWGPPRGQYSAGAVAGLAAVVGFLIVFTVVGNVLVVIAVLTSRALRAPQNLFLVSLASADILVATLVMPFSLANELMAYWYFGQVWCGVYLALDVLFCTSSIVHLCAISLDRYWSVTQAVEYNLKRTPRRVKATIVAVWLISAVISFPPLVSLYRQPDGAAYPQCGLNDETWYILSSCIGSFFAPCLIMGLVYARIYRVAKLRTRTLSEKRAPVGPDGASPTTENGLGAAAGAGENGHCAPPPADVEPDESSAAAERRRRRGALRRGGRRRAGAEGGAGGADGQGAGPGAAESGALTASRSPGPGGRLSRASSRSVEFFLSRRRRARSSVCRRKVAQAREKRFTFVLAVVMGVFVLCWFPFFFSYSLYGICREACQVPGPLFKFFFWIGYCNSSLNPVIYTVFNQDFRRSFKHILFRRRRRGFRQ

[9] = target: Muscarinic acetylcholine receptor M4 (Homo sapiens) (UniProt P08173); test: compounds altering M4/GIRK thallium flux, either direction, primary screen, M4 allosteric agonist project, cell-based, HEK293 M4/GIRK, BTC-AM (AID 625;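 active = fluorescence slope after compound addition differing from the mean of all tested samples at 99.7% confidence, mostly higher but some lower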;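 note: thallium influx through GIRK channels coupled to M4 in HEK293 cells with BTC-AM dye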); settings: at 10 µM, actives lie on both sides
Sequence of Muscarinic acetylcholine receptor M4 (Homo sapiens) (P08173 whole entry, looked up): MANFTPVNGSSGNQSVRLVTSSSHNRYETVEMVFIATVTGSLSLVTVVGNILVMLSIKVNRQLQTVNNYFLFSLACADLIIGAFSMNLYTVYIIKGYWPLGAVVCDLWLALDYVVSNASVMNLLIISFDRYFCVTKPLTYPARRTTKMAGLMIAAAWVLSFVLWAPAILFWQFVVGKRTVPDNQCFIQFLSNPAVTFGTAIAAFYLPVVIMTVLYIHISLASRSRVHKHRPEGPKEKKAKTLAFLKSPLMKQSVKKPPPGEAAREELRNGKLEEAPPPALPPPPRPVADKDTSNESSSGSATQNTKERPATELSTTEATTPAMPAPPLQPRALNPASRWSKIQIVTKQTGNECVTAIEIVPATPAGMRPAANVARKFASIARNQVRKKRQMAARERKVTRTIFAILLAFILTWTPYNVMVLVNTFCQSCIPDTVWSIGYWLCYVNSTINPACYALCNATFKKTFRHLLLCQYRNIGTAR

[10] = inhibitors of larval lipid processing in zebrafish, primary screen, whole organism, PED6 fluorescence, gall bladder and intestine (AID 686;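 active = a full or partial loss of lipid-probe fluorescence in the fish gall bladder, intestine or both, judged by eye; inactive = no fluorescence loss, or compound toxic to the fish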;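 note: larvae 5 to 7 days old with five fish per well; signal comes from phospholipase A2 cleavage of quenched PED6 carried via bile; overnight exposure to compound and PED6 before scoring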); settings: Zebrafish larvae PED6 lipid processing, fluorescence scoring; screened at 20 µM (by protocol)
[11] = inhibitors of Chlamydomonas gravitaxis, primary screen, whole organism, Chlamydomonas reinhardtii, WT vs cilia-less mutant, absorbance, 96-well (AID 463189;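 active = inhibition at or above 50% relative to wild type and mutant plate controls; inactive = inhibition below 50%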;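 note: 0% = wild type cc124 cells in DMSO and 100% = ciliumless bld1 mutant cells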); settings: OD600 absorbance, 2 days, at 10 µM, stronger effect = higher value
[12] = inhibitors of Sendai virus-induced IRF3 signaling, primary screen, TLR/RLR signaling modifier project, cell-based, Sendai virus stimulus, luciferase, 10K MLSCN set (AID 602276;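 active = inhibition at or above 50% at 10 µM; inactive = inhibition below 50%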;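 note: firefly luciferase from ISG56 promoter only with Renilla not read in this screen; 0% = Sendai virus plus DMSO and 100% = medium plus DMSO without virus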); settings: HEK293 RL24 IRF3 luciferase reporter, at 10 µM, stronger effect = higher value
[13] = inhibitors of poly I:C-induced TLR3 signaling, primary screen, cell-based, poly I:C stimulus, luciferase, 10K MLSCN set (AID 602277;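 active = inhibition of the reporter signal at or above 50%; inactive = inhibition below 50%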); settings: HEK293-TLR3 RL24 IRF3 luciferase reporter, at 10 µM, stronger effect = higher value
[14] = measured here: cell density z-score
[15] = measured here: nuclear c-Myc green intensity z-score
[16] = measured here: nuclear pErk red intensity z-score, stronger effect = higher value

Compound | cell count [1] | inhibition [1] | inhibition of aggregation [2] | nuclei count [2] [%] | inhibition [3] | nuclei count [3] [%] | z-score [4, 14] | z-score [4, 15] | z-score [4, 16] | inhibition [5] | fluorescence slope [6] | NADPH fluorescence slope [7] | slope [8] | fluorescence slope [9] | outcome [10] | inhibition [11] | inhibition [12] | inhibition [13]
Cc1cc(C)c2c(N)c(C(=O)c3ccccc3)oc2n1 | 544 | -4.5% (inactive) | 6.6% (inactive) | 96.6 | -33.5% (inactive) | 134 | -0.541 | 1.87 | 0.479 | -3.95% (inactive) | -0.437 (inactive) | -2.9e-05 (inactive) | 0.00545 (inactive) | 0.00618 (inactive) | inactive | 14.6% (inactive) | -2.38% (inactive) | -28.6% (inactive)
CNC(=O)CC(C(=O)O)c1ccc(OC(C)C)cc1 (stereo not given) | 649 | -0.5% (inactive) | 26.1% (inactive) | 89.4 | 21.1% (inactive) | 125 | -0.892 | 0.826 | 1.07 | -2.09% (inactive) | -0.454 (inactive) | -4e-05 (inactive) | 0.00593 (inactive) | 0.00492 (inactive) | inactive | 2.81% (inactive) | 12.9% (inactive) | 19.4% (inactive)
N#CC1(c2ccccc2)CCC(=NO)CC1 (stereo not given) | 685 | -0.6% (inactive) | -8% (inactive) | 102 | 8.8% (inactive) | 86.8 | -0.0727 | 1.42 | -0.351 | -13.3% (inactive) | -0.461 (inactive) | -4.5e-05 (inactive) | 0.00512 (inactive) | 0.00503 (inactive) | inactive | -5.88% (inactive) | 10.2% (inactive) | 20.6% (inactive)
CCOC(=O)CSC1=C(C#N)C(c2ccc(C)cc2)C(C(=O)OC)C(=O)N1 (stereo not given) | 643 | 4.3% (inactive) | -1.7% (inactive) | 81.9 | -39.2% (inactive) | 133 | 0.598 | 0.472 | -0.921 | 2.92% (inactive) | -0.474 (inactive) | -8.1e-06 (inactive) | 0.00434 (inactive) | 0.00679 (inactive) | inactive | 6.69% (inactive) | -15.1% (inactive) | -12.7% (inactive)
CCCCCC1CC(CC#CCN2CCOCC2)C(=O)O1 (stereo not given) | 620 | -2.8% (inactive) | 10.5% (inactive) | 90.2 | -6.1% (inactive) | 128 | 0.645 | -0.292 | 0.592 | 3.49% (inactive) | -0.452 (inactive) | -4.2e-05 (inactive) | 0.00528 (inactive) | 0.00481 (inactive) | inactive | -4.86% (inactive) | -1.94% (inactive) | 10.9% (inactive)
CC(C)c1nc(NCC2CCCO2)c(C#N)c2c1COC(C)(C)C2 (stereo not given) | 354 | -4.5% (inactive) | 6.9% (inactive) | 86.9 | -236% (inactive) | 132 | -0.206 | -0.66 | -0.111 | -8.59% (inactive) | -0.461 (inactive) | -9.6e-05 (inactive) | 0.00432 (inactive) | 0.00335 (inactive) | inactive | -3.7% (inactive) | 20.5% (inactive) | 25.1% (inactive)
N#Cc1nc(COc2ccc(Br)cc2)oc1N1CCCC1 | 482 | -2.8% (inactive) | -13.8% (inactive) | 111 | 14.5% (inactive) | 132 | -1.92 | 1.26 | 1.21 | 6.04% (inactive) | -0.434 (inactive) | -7e-05 (inactive) | 0.00386 (inactive) | 0.00636 (inactive) | inactive | -0.7% (inactive) | 12.8% (inactive) | 1.37% (inactive)
CC(C)CNC(=O)c1c(N)n(/N=C/c2ccccn2)c2nc3ccccc3nc12 | 533 | -2.3% (inactive) | -1.4% (inactive) | 105 | -33.4% (inactive) | 129 | 1.46 | -0.805 | -0.75 | 4.37% (inactive) | -0.43 (inactive) | -3.5e-05 (inactive) | 0.00506 (inactive) | 0.0059 (inactive) | inactive | 31.2% (inactive) | -0.468% (inactive) | -13.1% (inactive)
Cc1cc(NCC2CCCO2)n2c(nc3ccccc32)c1C#N (stereo not given) | 481 | -3.7% (inactive) | 16.3% (inactive) | 95.7 | -9.7% (inactive) | 113 | -1.71 | 1 | 0.144 | 1.48% (inactive) | -0.356 (inactive) | -1.1e-05 (inactive) | 0.00569 (inactive) | 0.00588 (inactive) | inactive | -17.8% (inactive) | 16.8% (inactive) | 15.3% (inactive)
CC1(C(=O)CSc2nc3ccccc3s2)CCC(=O)O1 (stereo not given) | 609 | -11.4% (inactive) | -14.5% (inactive) | 78.9 | -179% (inactive) | 131 | 0.414 | -1.1 | -0.368 | -4.27% (inactive) | -0.471 (inactive) | -0.000167 (inactive) | 0.00616 (inactive) | 0.00529 (inactive) | inactive | 6.36% (inactive) | 6.48% (inactive) | 21.8% (inactive)
CC1(C2(O)CC(c3ccccc3)ON2)CCCCC1 (stereo not given) | 623 | 1.7% (inactive) | 41.9% (inactive) | 65.3 | -10.4% (inactive) | 105 | -1.89 | -1.27 | 0.343 | -6.06% (inactive) | -0.516 (inactive) | -7.6e-05 (inactive) | 0.0054 (inactive) | 0.00556 (inactive) | inactive | 9.38% (inactive) | 2.61% (inactive) | 4.59% (inactive)
CCN1CCc2c(C#N)c(N3CCOCC3)nc(NCc3ccccc3)c2C1 | 507 | 9.3% (inactive) | 4.7% (inactive) | 80.7 | -218% (inactive) | 110 | 0.377 | -1.7 | 2.2 | -11.5% (inactive) | -0.484 (inactive) | -3.1e-05 (inactive) | 0.00496 (inactive) | 0.00486 (inactive) | inactive | 27.4% (inactive) | 10.8% (inactive) | 10.8% (inactive)
CCOc1cc(C2Nc3ccccc3C(=O)N2c2ccccc2OC)ccc1O (stereo not given) | 587 | -3.1% (inactive) | -2.3% (inactive) | 100 | -136% (inactive) | 124 | 0.614 | -1.2 | -0.417 | 9.07% (inactive) | -0.348 (inactive) | -3.8e-05 (inactive) | 0.0046 (inactive) | 0.0049 (inactive) | inactive | 2.2% (inactive) | -2.55% (inactive) | -13.2% (inactive)
CCOc1ccc2nc(SCC(=O)Nc3ncccn3)[nH]c2c1 | 478 | -3.6% (inactive) | -10.2% (inactive) | 111 | -10.6% (inactive) | 138 | -1.13 | -0.409 | 1.4 | 1.98% (inactive) | -0.358 (inactive) | -4.6e-05 (inactive) | 0.00651 (inactive) | 0.00652 (inactive) | inactive | 10.6% (inactive) | -10.6% (inactive) | 99.1% (active)
CCOC(=O)c1[nH]c2ccc(OC)cc2c1NC(=O)CCN1CCC(C)CC1 | 568 | -0.3% (inactive) | 6.8% (inactive) | 110 | -54.8% (inactive) | 115 | 0.39 | -0.288 | -0.933 | -8.59% (inactive) | -0.339 (inactive) | -3.9e-05 (inactive) | 0.00576 (inactive) | 0.00353 (inactive) | inactive | 29.3% (inactive) | -0.0655% (inactive) | 13.6% (inactive)
Cn1c(=O)c2c(nc(Oc3ccc4c(c3)OCO4)n2Cc2ccc(F)cc2)n(C)c1=O | 691 | -7.2% (inactive) | 4.8% (inactive) | 108 | -27.6% (inactive) | 90.8 | -1.8 | -0.122 | -1.44 | 1.9e-07% (inactive) | -0.503 (inactive) | -2e-05 (inactive) | 0.00727 (inactive) | 0.00586 (inactive) | inactive | -14.6% (inactive) | 20.6% (inactive) | 26.7% (inactive)
N#CC1=C(N)OC2=C(C(=O)CCC2)C1CCc1ccccc1 (stereo not given) | 620 | 2.3% (inactive) | 21% (inactive) | 110 | -94.4% (inactive) | 110 | 1.04 | -0.525 | -0.374 | 2.92% (inactive) | -0.527 (inactive) | -1.3e-05 (inactive) | 0.00639 (inactive) | 0.00745 (inactive) | inactive | 33.2% (inactive) | 7.7% (inactive) | 15.7% (inactive)
COC(=O)/C=c1/s/c(=C(/C#N)C(=O)N2CCOCC2)n(-c2ccccc2)c1=O | 611 | 1.5% (inactive) | -12.2% (inactive) | 98.4 | 7.3% (inactive) | 119 | 0.31 | -0.164 | -0.787 | 1.63% (inactive) | -0.479 (inactive) | -5e-05 (inactive) | 0.0052 (inactive) | 0.00508 (inactive) | inactive | 21% (inactive) | 15.2% (inactive) | 17.7% (inactive)
c1ccc(-c2ccc(C(c3ccccc3)n3ccnc3)cc2)cc1 (stereo not given) | 591 | 2% (inactive) | 10.9% (inactive) | 91.4 | -58.4% (inactive) | 106 | -1.14 | 0.79 | -0.101 | 16.8% (inactive) | -0.555 (inactive) | -3.5e-05 (inactive) | 0.00412 (inactive) | 0.00623 (inactive) | inactive | 13.3% (inactive) | 2.51% (inactive) | 18.2% (inactive)
O=C(CCN1C(=O)c2ccccc2C1=O)OCN1C(=O)c2ccccc2C1=O | 490 | 2.7% (inactive) | 10% (inactive) | 95.1 | -112% (inactive) | 151 | 0.766 | -1.53 | -0.92 | 29.7% (inactive) | -0.336 (inactive) | 4.5e-07 (inactive) | 0.00721 (inactive) | 0.00607 (inactive) | inactive | 1.44% (inactive) | -10.1% (inactive) | -11.6% (inactive)

— PubChem BioAssay
